From PubChem BioAssay (EPA / NIEHS)
Results filed as inconclusive are left out. The source made the active and inactive calls. How the source made its calls, unless noted: active means hit-call score of the fitted dose curve at least 0.9, where 1 is the maximum; inactive means score below 0.9.

What was measured:
[1] = CCTE_Shafer_MEA_acute_interburst_interval_mean: CCTE's Neural Acute Assay for Mean Interburst Interval, Shafer Lab (AID 2284016);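 further: percent change of mean interburst interval versus each well's own pre-dose baseline; curves fitted for decrease in interburst interval relative to DMSO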
In short: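 Rat primary cortical neurons on 48-well MEAs at DIV 13 or 15 were exposed acutely to 0.03-40 uM. Spikes detected at 8x rms noise, 37 C. Mean interburst interval from 40 min recordings expressed as percent change from 40 min pre-treatment baseline.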

[2] = CCTE_Shafer_MEA_acute_burst_percentage_mean: CCTE's Neural Acute Assay for Percentage of Spikes in a Burst, Shafer Lab (AID 2284017)
In short: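 Primary rat cortical neurons on 48-well MEA plates, treated on DIV 13 or 15 at 0.03-40 uM. Spikes detected at 8x rms noise at 37C; percent change from 40-min baseline to 40-min post-dose recording, fitted versus DMSO.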

[3] = CCTE_Shafer_MEA_acute_burst_percentage_std: CCTE's Neural Acute Assay for Standard Deviation of Burst Percentage, Shafer Lab (AID 2284018);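 further: fitted in the negative direction so actives lower burst percentage SD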
In short: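 Primary rat cortical neurons on 16-electrode MEA wells were recorded 40 min at baseline (DIV 13 or 15), then 40 min after compound (0.03-40 uM), at 37 C. Well value is SD across electrodes of spikes-in-bursts/total spikes; endpoint is percent change, DMSO-referenced.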

[4] = CCTE_Shafer_MEA_acute_per_network_burst_spike_number_mean: CCTE's Neural Acute Assay for Average Number of Spikes in a Network Burst, Shafer Lab (AID 2284019);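 on AC50: curve fitted for loss of signal so actives reduce spikes per network burst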
In short: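 Acute exposure of rat primary cortical networks (DIV 13/15) on MEAs; adaptive spike detection at 8x rms noise, 37 C. Percent change in spikes per network burst after 40 min with compound (0.03-40 uM), negative direction vs DMSO.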

[5] = CCTE_Shafer_MEA_acute_per_network_burst_spike_number_std: CCTE's Neural Acute Assay for Standard Deviation of Number of Spikes in a Network Burst, Shafer Lab (AID 2284020);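 further: fitted for decrease in spike-number SD versus DMSO so actives lower it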
In short: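 Acute MEA exposure, rat cortical neurons, 0.03-40 uM. Per-well % change versus own baseline; DMSO as negative control.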

[6] = CCTE_Shafer_MEA_acute_per_network_burst_electrodes_number_mean: CCTE's Neural Acute Assay for Mean Number of Electrodes in a Network Burst, Shafer Lab (AID 2284021);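 further: curves fitted for decreases only so hits reduce electrodes per burst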
In short: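 Cultures of rat cortex neurons were exposed on DIV 13 or 15 to compounds at 0.03-40 uM in at least three wells each. Activity over 40 min before and 40 min after exposure at 37 C gave the percent change in electrodes per network burst.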

[7] = CCTE_Shafer_MEA_acute_network_burst_percentage: CCTE's Neural Acute Assay for Percentage of Network Bursts, Shafer Lab (AID 2284022);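 further: curves fitted for loss so actives lower network burst percentage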
In short: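 Cortical neurons from rat were grown over microelectrode arrays and used on day 13 or 15 in vitro. Wells with at least 10 active electrodes received test chemical at 0.03-40 uM. Activity during 40 min of exposure was compared with the preceding 40-min baseline.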

[8] = CCTE_Shafer_MEA_acute_cross_correlation_area: CCTE's Neural Acute Assay for Area of Cross Correlation, Shafer Lab (AID 2284024);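 further: area under pooled inter-electrode spike cross-correlation near zero lag as percent change from own baseline; curves fitted for loss of cross-correlation area so actives lower synchrony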
In short: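 Acute exposure of mature rat cortical networks (day 13 or 15 post-plating) to 0.03-40 uM compound. Spontaneous spiking on MEA, 40 min pre- and post-dose at 37 C.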

[9] = CCTE_Shafer_MEA_acute_cross_correlation_HWHM: CCTE's Neural Acute Assay for Cross Correlation at Half Width at Half Maximum, Shafer Lab (AID 2284026);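 further: spontaneous network firing of rat primary cortical neurons on multiwell microelectrode arrays; percent change per well from pre-dose baseline in spike cross-correlogram half width; hits are a decrease in cross-correlogram half width relative to DMSO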
In short: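 Primary cortex (rat), MEA, DIV 13/15; compound 0.03-40 uM; 40 min pre + 40 min post at 37 C; spike threshold 8x rms; wells need ≥10 active electrodes; endpoint = % change in cross-correlogram HWHM vs baseline, DMSO negative control.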

[10] = CCTE_Shafer_MEA_acute_synchrony_index: CCTE's Neural Acute Assay for Synchrony, Shafer Lab (AID 2284027);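 further: network synchrony index of spontaneous spiking in primary rat cortical neurons on MEAs; fitted for loss of signal so actives lower synchrony relative to DMSO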
In short: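 Acute exposure of rat primary cortical neurons (DIV 13 or 15) at 0.03-40 uM. Synchrony index, 40 min before vs after, as % change relative to DMSO control.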

[11] = CCTE_Shafer_MEA_dev_firing_rate_mean: CCTE's Neural Network Formation Assay for Mean Firing Rate, Shafer Lab (AID 2284031);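 on AC50: curve fitted for loss of firing so AC50 reflects decreased mean firing rate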
In short: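 Extracellular spike frequency, AUC over DIV 5–12 recordings, in rat cortical neuron MEA cultures dosed from plating; loss direction vs DMSO.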

[12] = CCTE_Shafer_MEA_dev_per_burst_spike_percent: CCTE's Neural Network Formation Assay for Percent of Spikes in a Burst, Shafer Lab (AID 2284032);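 on AC50: fitted as a decrease in burst spike percentage below DMSO baseline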
In short: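 Value is trapezoidal AUC over recordings on days 5, 7, 9 and 12 of the well-mean fraction of spikes falling in single-electrode bursts; rat cortical cultures exposed continuously from plating, treatment renewed DIV 5 and 9, fitted downward against DMSO.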

[13] = CCTE_Shafer_MEA_dev_active_electrodes_number: CCTE's Neural Network Formation Assay for Number of Active Electrodes, Shafer Lab (AID 2284040; active means hit-call score of the fitted dose curve at least 0.9, where 1 is the maximum;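 on AC50: potency for loss of active electrodes versus DMSO so lower counts are hits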)
In short: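 Developing rat cortical networks on MEAs, exposed DIV 0–12. Value is the AUC of active-electrode counts (≥5 spikes/min) from days 5, 7, 9, 12, relative to DMSO.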

[14] = CCTE_Shafer_MEA_dev_burst_rate: CCTE's Neural Network Formation Assay for Burst Rate, Shafer Lab (AID 2284042);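 on AC50: potency for loss of burst rate below DMSO control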
In short: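 Primary rat cortical neurons on PEI-coated 48-well MEA plates (laminin added with cells at plating) (16 electrodes/well), exposed from plating to day 12, dosing renewed at DIV 5 and 9. Burst rate averaged over active electrodes, recorded DIV 5, 7, 9, 12, summarized as AUC; loss versus DMSO.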

[15] = CCTE_Shafer_MEA_dev_bursting_electrodes_number: CCTE's Neural Network Formation Assay for Number of Bursting Electrodes, Shafer Lab (AID 2284043; active means hit-call score of the fitted dose curve at least 0.9, where 1 is the maximum;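 on AC50: potency is for loss of bursting electrodes relative to DMSO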)
In short: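 Counted: electrodes with burst rate ≥1 per 2 min in each well. Cells: primary rat cortex, 1.5 x 10^5/well, on 16-electrode MEA wells. Exposure: DIV 0–12, compound renewed DIV 5 and 9. Recording days 5, 7, 9, 12; AUC vs DMSO baseline.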

[16] = target: Estrogen receptor (Homo sapiens) (UniProt P03372); experiment: CCTE_Deisenroth_AIME_384WELL_LUC_Active: CCTE's 384-well Estrogen Receptor Transactivation Assay with AIME metabolic competence (ERTA luciferase; metabolism positive), Deisenroth Lab (AID 2284030; active means hit-call score of the fitted dose curve at least 0.9, where 1 is the maximum)
Sequence of Estrogen receptor (Homo sapiens) (P03372 whole entry, looked up): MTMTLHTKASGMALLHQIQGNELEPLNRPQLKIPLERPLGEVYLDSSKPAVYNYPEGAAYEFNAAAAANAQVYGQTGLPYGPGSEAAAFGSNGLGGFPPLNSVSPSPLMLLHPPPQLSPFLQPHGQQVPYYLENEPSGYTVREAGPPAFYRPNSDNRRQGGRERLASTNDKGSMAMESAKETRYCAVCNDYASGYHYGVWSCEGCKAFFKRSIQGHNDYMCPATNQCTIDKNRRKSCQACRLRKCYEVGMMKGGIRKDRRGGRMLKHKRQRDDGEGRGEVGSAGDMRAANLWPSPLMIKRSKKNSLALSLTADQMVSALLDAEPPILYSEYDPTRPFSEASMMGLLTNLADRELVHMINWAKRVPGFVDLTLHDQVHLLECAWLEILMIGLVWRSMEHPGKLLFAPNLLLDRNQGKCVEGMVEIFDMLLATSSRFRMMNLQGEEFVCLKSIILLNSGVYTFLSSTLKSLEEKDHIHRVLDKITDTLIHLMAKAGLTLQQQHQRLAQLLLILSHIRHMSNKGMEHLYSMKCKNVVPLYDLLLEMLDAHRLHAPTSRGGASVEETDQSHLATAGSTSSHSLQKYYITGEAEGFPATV
In short: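 In this metabolism-positive format, a 2-hour exposure to alginate-immobilized rat S9 precedes a 24 hour luciferase transactivation readout in VM7Luc4E2 cells. Dosing spans 10 concentrations from 0.002 to 200 uM.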

[17] = target: Estrogen receptor (Homo sapiens) (UniProt P03372); experiment: CCTE_Deisenroth_AIME_384WELL_LUC_Inactive: CCTE's 384-well Estrogen Receptor Transactivation Assay without AIME metabolic competence (ERTA luciferase; metabolism negative), Deisenroth Lab (AID 2284038; active means hit-call score of the fitted dose curve at least 0.9, where 1 is the maximum;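 further: hits raise estrogen receptor luciferase signal so potencies reflect agonists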)
In short: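 Metabolism-negative mode: AIME lids stamped in alginate-water, no hepatic S9. 2 h chemical incubation → medium onto VM7Luc4E2 ERTA, 24 h. Readout luciferase luminescence; gain-of-signal fit vs 17beta-estradiol. Conc. 0.002 - 200 uM.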

[18] = CCTE_Deisenroth_AIME_384WELL_CTox_Inactive: Cytotoxicity Assessment (CTOX) in CCTE's 384-well Estrogen Receptor Transactivation Assay without AIME metabolic competence (metabolism negative), Deisenroth Lab (AID 2284039; active means hit-call score of the fitted dose curve at least 0.9, where 1 is the maximum;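 further: cell viability via live-cell protease substrate cleaved to fluorescent probe; cells exposed 24 h to medium preincubated 2 h with alginate-water beads without S9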)
In short: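 VM7Luc4E2 cells, metabolism-negative arm: test chemicals (0.002–200 uM, 10 points) pre-incubated 2 h with alginate-water microspheres, then medium transferred to cells for 24 h. Viability read as protease-substrate cleavage to fluorescent probe; loss-of-signal, bidirectional fitting.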

[19] = target: Estrogen receptor (Homo sapiens) (UniProt P03372); experiment: CCTE_Deisenroth_AIME_384WELL_LUC_Shift: CCTE's 384-well Estrogen Receptor Transactivation Assay with AIME metabolic competence data shift (ERTA luciferase; difference in metabolism positive and negative), Deisenroth Lab (AID 2284041);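 further: shift is response with S9 minus without S9 so positive means metabolism raised ER signal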
In short: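 Here, parent compounds undergo 2 h phase I metabolism by PB/BNF-induced rat S9 before 24 h transactivation in VM7Luc4E2 cells; the curve models S9-positive minus S9-negative response over a 10-point series.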

[20] = CCTE_Deisenroth_AIME_384WELL_CTox_Active: Cytotoxicity Assessment (CTOX) in CCTE's 384-well Estrogen Receptor Transactivation Assay with AIME metabolic competence (metabolism positive), Deisenroth Lab (AID 2284037; active means hit-call score of the fitted dose curve at least 0.9, where 1 is the maximum;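 further: chemicals first conditioned 2 h by alginate-bound induced rat liver S9 before cells; activity means signal loss indicating cell death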)
In short: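 VM7Luc4E2 breast cells received medium pre-incubated 2 h with chemical over alginate microspheres holding induced male Sprague Dawley rat liver S9; viability read 24 h later by protease-substrate fluorescence. Loss of signal, bidirectional fit, 0.002–200 uM.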

Measured: AC50

CCCCC=O
active: [7] 32.7 µM
inactive: [1] | [2] | [3] | [4] | [5] | [6] | [8] | [9] | [10]

O=C(CCCN1CCC(O)(c2ccc(Cl)cc2)CC1)c1ccc(F)cc1
active: [4] 0.451 µM | [11] 0.39 µM | [12] 4.18 µM | [13] 2.33 µM | [14] 0.531 µM | [15] 1.65 µM
not listed: [16] | [17] | [18] | [19] | [20]
inactive: all other assays above

CCCCCCCCCC=CCC1CC(=O)OC1=O (stereo not drawn)
inactive: [16] | [17] | [18] | [19]

Oc1ccc(Cc2ccccc2O)cc1
active: [8] 0.00812 µM
inactive: [1] | [2] | [3] | [4] | [5] | [6] | [7] | [9] | [10]

OCC(CO)(CBr)CBr
inactive: [1] | [2] | [3] | [4] | [5] | [6] | [7] | [8] | [9] | [10] | [20]

O=C(F)C(F)(F)C(F)(F)C(F)(F)C(=O)F
inactive: [11] | [12] | [13] | [14] | [15]

C=CC(F)(F)C(F)(F)C(F)(F)C(F)(F)F
inactive: [11] | [12] | [13] | [14] | [15]

CCCCc1ccc2ccccc2c1S(=O)(=O)O
inactive: [16] | [17] | [18] | [19]

c1cnc2c(c1)ccc1cccnc12
active: [20] 30.9 µM | [18] 15.7 µM

O=CC(F)(F)C(F)(F)C(F)(F)C(F)F
inactive: [11] | [12] | [13] | [14] | [15]

O=P(O)(O)CCC(F)(F)C(F)(F)C(F)(F)C(F)(F)C(F)(F)C(F)(F)F
inactive: [11] | [12] | [14]

CC(C)c1c(C(=O)Nc2ccccc2)c(-c2ccccc2)c(-c2ccc(F)cc2)n1CC[C@@H](O)C[C@@H](O)CC(=O)O
active: [11] 0.013 µM | [12] 0.00992 µM | [13] 0.00981 µM | [14] 0.00894 µM | [15] 0.00922 µM

CN(CCO)S(=O)(=O)C(F)(F)C(F)(F)C(F)(F)C(F)(F)C(F)(F)C(F)(F)C(F)(F)C(F)(F)F
inactive: [11] | [12] | [14] | [15]

Cc1ccc(S(=O)(=O)O)cc1
inactive: [18]

O=C(OC(=O)C(F)(F)C(F)(F)F)C(F)(F)C(F)(F)F
inactive: [11] | [12] | [13] | [14] | [15]

NC(C(F)(F)F)C(F)(F)F
inactive: [11] | [12] | [13] | [14] | [15]

Cc1cc(Cc2cc(C)cc(C(C)(C)C)c2O)c(O)c(C(C)(C)C)c1
active: [20] 43.1 µM | [18] 41.8 µM
inactive: [19]

O=C(O)CCC(F)(F)C(F)(F)C(F)(F)C(F)(F)C(F)(F)F
inactive: [11] | [12] | [14] | [15]

O=S(=O)(O)c1ccccc1
inactive: [20]

O=CC(F)(F)C(F)(F)C(F)(F)F
inactive: [11] | [12] | [13] | [14] | [15]

O=C(C=C(O)C(F)(F)F)C(F)(F)F
inactive: [11] | [12] | [14] | [15]

CCCCCCCCCCCCOS(=O)(=O)O
active: [20] 143 µM | [18] 147 µM

Cc1[nH]nc2c1N=C(c1ccccc1Cl)c1cc([N+](=O)[O-])ccc1N2
active: [20] 159 µM | [18] 138 µM

NC(=NCCCCCCN=C(N)/N=C(\N)Nc1ccc(Cl)cc1)/N=C(\N)Nc1ccc(Cl)cc1
active: [20] 59.5 µM | [18] 46.8 µM
inactive: [19]

CC(O)COc1ccccc1 (stereo not drawn)
inactive: [20] | [18]

CN(Cc1cnc2nc(N)nc(N)c2n1)c1ccc(C(=O)N[C@@H](CCC(=O)O)C(=O)O)cc1
active: [11] 0.123 µM | [12] 0.0318 µM | [13] 0.0303 µM | [14] 0.0365 µM | [15] 0.0209 µM

FC(F)=C(F)C(F)(F)C(F)(F)C(F)(F)C(F)F
inactive: [11] | [12] | [14]

O=C(F)C(F)(F)C(F)(F)C(F)(F)C(F)F
inactive: [11] | [12] | [13] | [14] | [15]

CCCCCCCCCCCCOC(=O)c1cc(O)c(O)c(O)c1
active: [18] 128 µM
inactive: [20] | [17] | [19]

CCCCC(CC)C(=O)O (stereo not drawn)
inactive: [20] | [18]

COC(=O)C(F)(F)C(F)(F)C(F)(F)C(F)(F)C(F)(F)F
inactive: [11] | [12] | [14]

CC(C)[C@@H]1CC[C@@H](C)C[C@H]1O
inactive: [18]
